Bioassay records as filed in PubChem.
Shown are actives, neighbours in structure and some others; about 0.48% of the full set was active somewhere.
NCOA1 inh – inhibitors of human steroid receptor coactivator 1 (SRC1); Q15788; HEK293 GAL4-SRC1 luciferase reporter, luminescence; inhibition, % at 3.6 µM; 360,000 tested, 0.12% active;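 active = inhibition above the campaign mean plus 3 SD, with each screening campaign given its own cutoff, cut at about 60% in these data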;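 also: 0% = DMSO treated cells and 100% = gossypol at 36 µM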
NCOA3 inh – human NCOA3 inhibition | Q9Y6Q9 | HEK293 GAL4-SRC3 luciferase reporter, luminescence | inhibition, % at 3.6 µM | 360,000 tested, 0.17% active | AID 588352;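 active = inhibition above a per-campaign cutoff, the mean of all compounds plus 3 SD, cut at about 60% in these data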;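 also: 0% = DMSO-treated cells and 100% = gossypol-treated cells at 36 µM; higher means less SRC3-driven luciferase light from the GAL4 reporter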
SRC2 inh – human SRC2 (NCOA2) inhibition. inhibition, % at 9 µM. 370,000 tested, 0.17% active. Q15596. HEK293 GAL4-SRC2 luciferase reporter, luminescence;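 active = inhibition above the mean inhibition of all tested compounds plus 3 SD, set per campaign, cut at about 52% in these data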;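 also: 0% = DMSO treated cells and 100% = cells given Gossypol at 36 µM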
NR5A2 inv ag – suppresses constitutive activity of human LRH-1. HEK293T StAR-luciferase reporter, LRH-1 transfected, 24 h. inhibition, % at 3.6 µM. 360,000 tested, 0.13% active. AID 602396;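 active = inhibition above the mean inhibition of all tested compounds plus 3 SD, cut at about 73% in these data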;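 also: 0% = DMSO wells and 100% = reporter-only cells lacking LRH-1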
Target sequence (O00482 whole entry, looked up): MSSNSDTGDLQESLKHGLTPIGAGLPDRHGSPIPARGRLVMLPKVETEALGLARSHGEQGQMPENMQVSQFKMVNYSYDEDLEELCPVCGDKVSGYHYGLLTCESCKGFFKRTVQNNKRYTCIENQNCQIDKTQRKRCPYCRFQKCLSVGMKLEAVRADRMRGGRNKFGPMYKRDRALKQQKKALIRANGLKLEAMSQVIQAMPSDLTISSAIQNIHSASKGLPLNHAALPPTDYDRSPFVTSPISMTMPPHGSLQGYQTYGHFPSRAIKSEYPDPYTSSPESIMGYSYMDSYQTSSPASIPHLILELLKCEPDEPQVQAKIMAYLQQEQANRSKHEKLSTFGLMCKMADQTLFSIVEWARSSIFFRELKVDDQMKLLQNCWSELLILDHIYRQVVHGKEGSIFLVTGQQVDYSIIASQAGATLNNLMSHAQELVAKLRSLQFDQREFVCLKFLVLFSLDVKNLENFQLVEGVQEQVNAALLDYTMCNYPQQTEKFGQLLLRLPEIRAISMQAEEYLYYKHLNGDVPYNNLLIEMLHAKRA
LGR2 inh – blocks bursicon-induced cAMP signaling via Drosophila LGR2. HEK293 LGR2, CRE-luciferase, bursicon-stimulated, 4 h. AID 720647. 380,000 tested, 0.35% active. inhibition, % at 9.99 µM;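 active = drop in luminescence signal, shown as inhibition above about 50% in the replicate tests, limit read from the data, passing the limit was not always enough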;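 also: agonist challenge used bursicon conditioned medium at about half maximal strength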
Starred values were filed as active, the others as inactive; ! = a repeat was not active.

Cn1nnnc1Sc1ncnc2scc(-c3ccc(C(F)(F)F)cc3)c12 was read as NCOA1 inh -9, NCOA3 inh 22, SRC2 inh 52, NR5A2 inv ag 17 and LGR2 inh 93*.
CCN1/C(=C/C(C)=C/c2sc3ccccc3[n+]2CC)Sc2ccccc21 was read as NCOA1 inh 39, NCOA3 inh 70*, SRC2 inh -8, NR5A2 inv ag 77* and LGR2 inh 110*!.
`CO[C@H]1CN(C)C(=O)c2ccc(NC(=O)c3ccccc3F)cc2OC[C@H](C)N(CC2CCOCC2)C[C@@H]1C` gave LGR2 inh 28.
Cc1c(NC(=O)c2ccc(-c3ccccc3)cc2)cccc1C(=O)O was read as NCOA1 inh -78, NCOA3 inh -46, SRC2 inh -14, NR5A2 inv ag -96 and LGR2 inh 56*.
CC1=NNC(=O)/C1=C\c1cn(-c2ccccc2)nc1-c1cccs1 was read as NCOA1 inh 1, NCOA3 inh 0, SRC2 inh -32, NR5A2 inv ag -9 and LGR2 inh 59*.
Cc1noc(C)c1S(=O)(=O)Nc1cccc2c1O[C@@H](CN(C)Cc1ccc(-c3ccccc3)cc1)[C@@H](C)CN([C@H](C)CO)C2=O was read as LGR2 inh -17.
`Nc1ncnc2c(C3OC(CO)C(O)C3O)scc12` (centres undefined) gave NCOA1 inh 66*, NCOA3 inh 84*, SRC2 inh 51, NR5A2 inv ag 96* and LGR2 inh 98*.
For CCCCCCCCCn1ccc(=N)cc1 the results were NCOA1 inh 52, NCOA3 inh 68*, SRC2 inh 31, NR5A2 inv ag 84* and LGR2 inh 32.
`COc1cccc(/C=N/Nc2ccc(C(=O)O)cc2)c1O` gave NCOA1 inh 76*, NCOA3 inh 79*, SRC2 inh 79* and NR5A2 inv ag 46.
CN(C)c1ccc(C=c2c3ccccc3n3c2c2c([n+]3C)CCCC2)cc1 was read as NCOA1 inh 69*, NCOA3 inh 79*, SRC2 inh -18, NR5A2 inv ag 94* and LGR2 inh 32*.
For COc1cccc(S(=O)(=O)N(C)C[C@@H]2Oc3ncc(C#CC(C)C)cc3C(=O)N([C@H](C)CO)C[C@H]2C)c1 the results were LGR2 inh -18.
For C[C@H]1CN([C@@H](C)CO)C(=O)c2cc(-c3ccncc3)cnc2O[C@H]1CN(C)C(=O)C1CCC1 the results were LGR2 inh 6.
C[C@@H]1CN([C@@H](C)CO)C(=O)c2cc(NS(=O)(=O)c3cccs3)ccc2O[C@@H](C)CCCCO[C@@H]1CN(C)Cc1ccc(C(F)(F)F)cc1 was read as LGR2 inh 10.
O=C(c1cccs1)c1ccc(-c2cccs2)s1 was read as NCOA1 inh -100, NCOA3 inh -83, SRC2 inh -44, NR5A2 inv ag -159 and LGR2 inh 62*.
For C[C@@H]1CN([C@H](C)CO)C(=O)c2cc(NC(=O)NC3CCCCC3)ccc2O[C@@H]1CN(C)Cc1ccc(C(=O)Nc2ccccc2N)cc1 the results were LGR2 inh -10.
Screening COC(=O)c1cc(=O)n(Cc2ccc(F)cc2)c(=Nc2ccccc2)s1 returned NCOA1 inh -1, NCOA3 inh 18, SRC2 inh 3, NR5A2 inv ag 12 and LGR2 inh 24.
`C[C@H](CO)N1C[C@H](C)[C@H](CN(C)C(=O)NC2CCCCC2)Oc2ccc(NC(=O)Cc3ccccc3)cc2CC1=O` gave LGR2 inh -30.
`CC=Cc1ccc2n(c1=O)C[C@@H]1[C@@H](CO)[C@H](C(=O)N[C@H](C)c3ccccc3)[C@H]2N1CC1CC1` (mixture of isomers) gave LGR2 inh 0.
COc1cc(NC(=O)c2cccc3c(-c4cnn(C)c4)coc23)cc(OC)c1OC was read as NCOA1 inh 28, NCOA3 inh 27, SRC2 inh 18, NR5A2 inv ag 32 and LGR2 inh 73*.
Cc1nnc(NC(=O)c2ccc3c(c2)OCO3)s1 was read as NCOA1 inh -86, NCOA3 inh -75, SRC2 inh -79, NR5A2 inv ag -109 and LGR2 inh 4.
For COc1cccc(/C=C/C(=O)Nc2ccc3c(c2)OCCO3)c1OC the results were NCOA1 inh -66, NCOA3 inh -59, SRC2 inh -60, NR5A2 inv ag -127 and LGR2 inh 61*.
Screening CC(C)NC(=O)N[C@@H]1CC[C@@H](CCNC(=O)C2CCCC2)O[C@H]1CO returned LGR2 inh 12.
Screening CN(C)CCCN(C(=O)/C=C/c1cccs1)c1nc2c(F)cccc2s1 returned NCOA1 inh 13, NCOA3 inh 26, SRC2 inh -22, NR5A2 inv ag 10 and LGR2 inh 56*.
Screening CC(C)N1C(=O)/C(=C\c2nc3ccccc3c(=O)[nH]2)c2ccccc21 returned NCOA1 inh -14, NCOA3 inh -1, SRC2 inh -32, NR5A2 inv ag -1 and LGR2 inh 98*.
Screening COc1ccc(Br)cc1/C=C/C(=O)Nc1ccc2ccccc2c1 returned NCOA1 inh -36, NCOA3 inh -9, SRC2 inh 1, NR5A2 inv ag -3 and LGR2 inh 5.
COc1ccc(C(=O)/C=C/C(=O)N(CC(=O)NC2CCCCC2)Cc2ccccc2OC)c(O)c1 was read as NCOA1 inh -15, NCOA3 inh 10, SRC2 inh 7, NR5A2 inv ag -11 and LGR2 inh inconclusive.
`COc1ccccc1-c1noc(CCCC(=O)NC2CCCC2)n1` gave NCOA1 inh -6, NCOA3 inh -5, SRC2 inh -10, NR5A2 inv ag 13 and LGR2 inh -17.
Screening Clc1ccccc1C1=Nn2c(nnc2-c2ccncc2)SC1 returned NCOA1 inh 58, NCOA3 inh 66*, SRC2 inh 54* and NR5A2 inv ag 31.
Screening O=C(O)CCCc1ccc2c(c1)CCc1ccccc1-2 returned NCOA1 inh 17, NCOA3 inh 19, SRC2 inh 74*, NR5A2 inv ag -9 and LGR2 inh -21.
For Nc1ccc(-c2cc3ccccc3oc2=O)cc1 the results were NCOA1 inh 42, NCOA3 inh 65*, SRC2 inh 85*, NR5A2 inv ag 56 and LGR2 inh 3.
CCC(=O)N1CC2(C1)CN(C(=O)CC)[C@@H](CO)c1[nH]c3cc(OC)ccc3c12 was read as LGR2 inh -8.
Screening CN(C)c1ccc2c(c1)[C@H]1C[C@H](CC(=O)NCc3cccc(F)c3)O[C@@H](CO)[C@H]1O2 returned LGR2 inh -5.
For c1ccc(-c2ccc(C3=Nn4c(nnc4-c4ccncc4)SC3)cc2)cc1 the results were SRC2 inh 7.
